Most compounds without a hit are left out; they make up all but 11% or so of the library.
Pf growth 48h: P. falciparum growth inhibition at 48 hours (one generation). P. falciparum luciferase growth in erythrocytes, 48 h. 310,000 compounds, 5.9% hits. Potency, µM (titrated, usually from 28.7 µM), actives largely listed as inhibitors
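Luminescence readout; reporter = integrated firefly luciferase in P. falciparum. RBC culture at 2% hematocrit, 0.1% parasitemia final, 37 C/5% CO2; decreased signal taken as growth inhibition.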
HCV inh: blocks hepatitis C virus; Huh7.5.1 HCVcc-Cre infection, luciferase reporter, 44 h; Potency, µM (top dose mostly 41.8 µM), most hits filed as inhibitors; 340,000 compounds, 3.4% hits
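Reporter virus HCVcc-Cre (~0.5 moi) infects cells exposed to compound; seeding density 1,000 cells/well with 4 h settling beforehand. Luminescence, 15 sec read, taken 44 h post-infection following a 15 min RT substrate incubation.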
Pf growth 96h: inhibits malaria parasite growth, 96 h | 320,000 compounds, 6.9% hits | P. falciparum luciferase reporter growth, 96 h | AID 504834 | Potency, µM (top dose mostly 28.7 µM), usual class: inhibitors
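Readout is luminescence from an integrated firefly luciferase in P. falciparum. Red cells, 2% hematocrit and 0.05% parasitemia final, were cultured with compound through two parasite generations (96 hours) at 37 C, 5% CO2.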
AMA1 RON2 block: disrupts binding of P. falciparum AMA1 to RON2; AlphaScreen AMA1-biotinylated RON2 peptide binding; Potency, µM (top dose mostly 58.2 µM), most hits filed as inhibitors; 360,000 compounds, 0.2% hits; AID 720542; also: nearly all actives have a fitted effect of over 45% in size
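AMA1 (3D7) with his tag at 25 nM final met compounds first, then biotinylated RON2 peptide at 25 nM; detection used donor plus acceptor beads, 10 µg/mL apiece, read by AlphaScreen after 30 min at room temperature.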
Numbers stand for hits; – = inactive; ? = inconclusive; · = no result shown; [ ] = another dose, or the depositor's remark. Calls follow the shape of the dose curve; as a rule, active = well fitted curve in the direction sought with a large enough effect; inconclusive = small, poorly fitted or top-dose-only effect, or another doubt; inactive = no such curve, though single readings can be large; an effect the other way counts as inactive or inconclusive.

SMILES | Pf growth 48h | HCV inh | Pf growth 96h | AMA1 RON2 block
Cc1ccc(-c2nn(-c3ccccc3)cc2C=O)o1 | – | – | – | –
CC(C)OC(=O)c1ccc(NCc2cc(O)ccc2O)cc1 | · | 3.5µM | · | –
COc1ccc(/C(O)=C2/C(=O)C(=O)N(c3ccccn3)C2c2ccc(F)cc2)cc1 (stereo not given) | – | – | 6.6µM | –
Cc1ccc(Cn2ccc(NC(=O)c3cc(-c4ccco4)on3)n2)cc1 | 10.4µM | · | – | –
CCCCC(=O)N1CCCC(c2nc(-c3cccc(OC)c3)no2)C1 (stereo not given) | – | – | ? | –
COc1ccccc1CNC(=O)C(C)Sc1ccc(C)cc1 (stereo not given) | – | – | – | –
CCC1=Nc2cc(C(=O)NCCCN3CCOCC3)ccc2Sc2ccccc21 | ? | ? | ? | –
CC(C)(C)c1ccc(C(=O)C2CCCN(C(=O)c3ccccn3)C2)cc1 (stereo not given) | – | ? | ? | –
Cc1cccn2c(=O)c(-c3nnn[nH]3)cnc12 | – | · | ? | ·
Clc1ccsc1-c1csc(-c2cccnc2)n1 | · | 14µM | ? | –
CC1(/[N+]([O-])=C/c2ccccc2F)CCCCC1=O (stereo not given) | – | – | – | –
CCOc1ccc(NC(=O)CN(C)C(=O)c2cn(-c3ccc(F)cc3)nc2-c2cccc(OC)c2)cc1OCC | 12µM | ? | ? | –
COc1ccc(-c2nsc(C(=O)N(c3ccc(F)cc3)C(C(=O)NC3CCCC3)c3ccc(OC)cc3)c2N)cc1 (stereo not given) | 2.6µM | – | · | –
O=C1N=C(N2CCN(Cc3ccccc3)CC2)S/C1=C/c1cccs1 | ? | – | ? | –
COc1ccc(NC(=O)Nc2ccc(OC)c(OC)c2)c([N+](=O)[O-])c1 | – | – | – | –
CC1CCN(CCC(=O)Nc2ccc(Br)cc2)CC1 | · | ? | · | –
CC1CC(C)CN(CCC(=O)Nc2ccc(Br)cc2)C1 (stereo not given) | – | ? | 7.4µM | –
CCOc1c(Br)cc(CNC2CCCCCCC2)cc1OC | 10.4µM | 11.2µM | – | –
O=C(O)c1ccc2c(c1)C(=O)N(N1C(=O)c3ccccc3C1=O)C2=O | – | – | 9.3µM | –
CCC(=O)N1CCc2cc(S(=O)(=O)CCC(=O)N3CCN(c4ccc(Cl)cc4)CC3)ccc21 | ? | 10µM | – | –
CC(=O)Oc1ccc(-c2csc(Nc3ccccn3)n2)cc1 | · | · | · | –
CC(C)CNc1nc(N)c([N+](=O)[O-])c(NCC2CCCO2)n1 (stereo not given) | ? | – | 12µM | –
CCN(CC1COc2ccccc2O1)C(=S)NCCCN(C)C (stereo not given) | – | – | 10µM | –
COc1ccc(Cl)cc1CN1C(=O)C(Cc2ccccc2)ON=C1C (stereo not given) | · | · | · | –
CCCCC(=O)NCCc1ccc(OC)cc1 | · | – | – | –
SMILES | Pf growth 48h | HCV inh | Pf growth 96h | AMA1 RON2 block
O=C(Nc1nnc(C2CC2)s1)c1cc([N+](=O)[O-])ccc1N1CCCCC1 | – | ? | ? | –[2.32 µM]
O=C(Nc1ccc2nc(-c3ccco3)c(-c3ccco3)nc2c1)N1CCN(c2ccccn2)CC1 | ? | 7.94µM | – | ?
O=C(Nc1nccs1)NC1CCCCC1 | 2.94µM | – | – | –
COCCNC(=S)NC1CC2CCCC(C1)N2Cc1cccs1 (stereo not given) | ? | – | ? | –
CCOc1ccc(OCCCC(=O)NCCc2ccc(OC)cc2)cc1 | – | – | ? | –
COc1ccc(S(=O)(=O)N2CCc3ccccc32)cc1OC | – | – | – | –
CC(=O)c1sc(NC(=O)CCS(=O)(=O)c2ccccc2)nc1C | – | 12.6µM | – | –
Nc1nc(SCc2ccc(Cl)c(Cl)c2)n[nH]1 | – | – | ? | –
CC(C)C[C@H](NC(=O)C1CC(=O)N(c2ccc3c(c2)OCO3)C1)C(=O)NC1CCCCC1 (stereo not given in full) | ? | – | – | –
O=C(Nc1ccc(Cl)cc1)N1CCC(c2nc(-c3cccs3)no2)CC1 | – | ? | – | –
Cc1cccc(C(=O)N[C@@H]2c3ccccc3C[C@@H]2O)n1 | · | – | · | –
CN(C(=O)c1ccccc1C(=O)OCC(=O)Nc1ccccc1)c1ccccc1 | ? | – | ? | –
COc1ccc(N=C2NC(=O)/C(=C\C=C\c3ccccc3)S2)cc1 | ? | – | – | –
O=C(CCc1nnc2ccc(NCc3ccccc3)nn12)NC1CCCCC1 | – | – | 12µM | –
CCCn1cc(CN2CCC(Cc3ccccc3)(C(=O)OCC)CC2)c(C)n1 | – | – | 10µM | –
CCOC(=O)c1csc(N)c1-c1ccc([N+](=O)[O-])cc1 | – | ? | – | –
COc1ccccc1NC(=O)C(C)OC(=O)C1CCC(C(C)(C)C)CC1 (stereo not given) | 2.9µM | –[8.37 µM] | 15µM | –
COC(=O)c1ccc(CSc2nc3c(c(=O)n2-c2ccccc2)SCC3)o1 | 10µM | ? | ? | –
O=C(C1CCN(S(=O)(=O)N2CCOCC2)CC1)N1CCN(c2ccccc2F)CC1 | – | – | – | –
CCCC[C@@H](C)C[C@@H](C)C(=O)N(C)[C@@H](CC(C)C)C(=O)N[C@H](C(=O)N(C)[C@H](C(=O)N1C[C@@H](O)C[C@H]1C(=O)N1C(=O)C=C[C@@H]1C)C(C)C)C(C)OC(C)=O (stereo not given in full) | · | 4µM | · | –
O=C(COC(=O)C12CC3CC(CC(Br)(C3)C1)C2)Nc1c(F)cccc1F | · | – | · | –
O=C(O)CC(Sc1n[nH]c(=S)s1)C(=O)O (stereo not given) | – | – | – | –
CCC(=O)NC(=S)Nc1ccc(-c2nc3ccc(C)cc3s2)cc1 | – | – | 12µM | –[2.32 µM]
CCOc1ccc(Cl)cc1C1=CC(=O)C[C@H](c2ccc(OC)cc2)C1 | ? | 8.9µM | ? | –
O=C(Nc1nonc1NC(=O)c1cccs1)c1cccs1 | – | 4µM | – | –
CC(=O)Nc1ccc(S(=O)(=O)NC2(C(F)(F)F)NC(=O)N(c3ccc(C)cc3)C2=O)cc1 (stereo not given) | – | – | 9.3µM | –
Cc1cc(C)n(-c2nc(Nc3ccccc3)nc(-n3nc(C)cc3C)n2)n1 | ? | – | – | –
CC1=CCC2C(=O)N(c3ccc(C)c(Br)c3)C(=O)C2C1 (stereo not given) | – | – | ? | –
Cc1cc[n+](-c2ccccc2)c2ccccc12 | 12µM | ? | 1.7µM | –
Cc1ccc(S(=O)(=O)c2nc(-c3ccccc3)oc2N2CCC(C(N)=O)CC2)cc1 | ? | – | 13.1µM | –

Screening data as filed in PubChem.
